Cav3 T inh: human Cav3.2 channel inhibition, primary screen | AID 449739 | Cav3.2-expressing cells, Fluo-4 calcium fluorescence FDSS; stronger effect = lower value | B-score at 10 µM | actives 4% (n = 100,000);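 active means single-dose well whose peak fluorescence ratio is a statistical outlier from its plate by either plate-standardised score or position-corrected B-score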
Target sequence (O95180 whole entry, looked up): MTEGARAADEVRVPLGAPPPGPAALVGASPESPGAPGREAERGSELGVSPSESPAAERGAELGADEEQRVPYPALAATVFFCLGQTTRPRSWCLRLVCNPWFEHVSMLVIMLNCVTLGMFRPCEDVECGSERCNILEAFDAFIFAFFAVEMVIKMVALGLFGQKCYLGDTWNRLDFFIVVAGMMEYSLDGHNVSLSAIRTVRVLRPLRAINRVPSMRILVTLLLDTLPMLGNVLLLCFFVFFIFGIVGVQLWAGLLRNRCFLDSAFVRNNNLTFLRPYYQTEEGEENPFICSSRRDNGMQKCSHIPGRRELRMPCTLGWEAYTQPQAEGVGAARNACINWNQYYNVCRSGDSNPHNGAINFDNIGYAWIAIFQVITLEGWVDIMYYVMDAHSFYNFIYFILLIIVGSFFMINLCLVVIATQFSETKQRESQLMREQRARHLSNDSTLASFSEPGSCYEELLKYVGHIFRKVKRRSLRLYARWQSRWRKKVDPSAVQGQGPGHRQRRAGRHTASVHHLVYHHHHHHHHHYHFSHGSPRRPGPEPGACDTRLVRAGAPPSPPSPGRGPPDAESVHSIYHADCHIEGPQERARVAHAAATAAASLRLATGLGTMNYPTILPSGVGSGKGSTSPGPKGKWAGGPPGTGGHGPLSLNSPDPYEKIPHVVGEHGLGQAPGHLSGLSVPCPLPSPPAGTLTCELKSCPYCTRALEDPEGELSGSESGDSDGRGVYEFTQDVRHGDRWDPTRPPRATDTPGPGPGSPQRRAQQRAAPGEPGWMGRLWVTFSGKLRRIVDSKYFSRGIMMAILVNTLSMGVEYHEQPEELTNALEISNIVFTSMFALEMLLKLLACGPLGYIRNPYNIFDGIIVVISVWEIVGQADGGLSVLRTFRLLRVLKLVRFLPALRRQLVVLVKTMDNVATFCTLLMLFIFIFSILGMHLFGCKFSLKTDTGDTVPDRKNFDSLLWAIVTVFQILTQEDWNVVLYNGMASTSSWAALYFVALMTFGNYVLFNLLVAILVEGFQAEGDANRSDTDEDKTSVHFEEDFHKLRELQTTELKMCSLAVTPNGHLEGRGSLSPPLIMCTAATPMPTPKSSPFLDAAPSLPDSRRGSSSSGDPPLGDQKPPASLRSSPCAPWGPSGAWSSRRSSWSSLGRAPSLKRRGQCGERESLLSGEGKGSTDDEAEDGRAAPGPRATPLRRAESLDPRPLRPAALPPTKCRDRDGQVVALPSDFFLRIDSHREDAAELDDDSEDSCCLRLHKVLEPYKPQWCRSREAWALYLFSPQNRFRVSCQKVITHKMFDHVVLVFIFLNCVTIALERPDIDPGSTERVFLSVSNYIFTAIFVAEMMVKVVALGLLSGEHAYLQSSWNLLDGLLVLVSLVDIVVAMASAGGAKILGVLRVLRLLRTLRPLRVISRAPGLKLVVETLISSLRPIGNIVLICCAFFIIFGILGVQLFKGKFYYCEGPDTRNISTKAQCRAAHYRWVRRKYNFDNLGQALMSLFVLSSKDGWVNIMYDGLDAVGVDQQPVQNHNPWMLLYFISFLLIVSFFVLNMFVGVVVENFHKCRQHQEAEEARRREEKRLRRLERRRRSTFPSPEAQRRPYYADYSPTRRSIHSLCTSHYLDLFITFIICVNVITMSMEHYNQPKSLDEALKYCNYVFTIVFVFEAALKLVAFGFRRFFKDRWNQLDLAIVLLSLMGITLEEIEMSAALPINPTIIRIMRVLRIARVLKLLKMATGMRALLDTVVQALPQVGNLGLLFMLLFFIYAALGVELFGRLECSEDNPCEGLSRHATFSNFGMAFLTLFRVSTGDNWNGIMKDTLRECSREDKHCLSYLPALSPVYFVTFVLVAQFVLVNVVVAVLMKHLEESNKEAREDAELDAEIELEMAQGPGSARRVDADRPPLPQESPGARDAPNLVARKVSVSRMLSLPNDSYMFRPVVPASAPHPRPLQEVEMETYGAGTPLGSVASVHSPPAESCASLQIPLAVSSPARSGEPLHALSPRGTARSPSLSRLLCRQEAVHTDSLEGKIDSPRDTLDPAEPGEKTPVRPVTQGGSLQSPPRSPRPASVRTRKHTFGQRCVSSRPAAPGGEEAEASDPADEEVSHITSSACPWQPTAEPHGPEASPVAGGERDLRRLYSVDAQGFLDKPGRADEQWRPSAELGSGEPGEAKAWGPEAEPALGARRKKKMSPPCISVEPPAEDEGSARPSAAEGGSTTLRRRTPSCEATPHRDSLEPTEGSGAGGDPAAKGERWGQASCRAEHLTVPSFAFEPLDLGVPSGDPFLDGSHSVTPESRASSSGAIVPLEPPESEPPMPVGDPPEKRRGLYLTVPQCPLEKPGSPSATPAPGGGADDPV
CYP2C19 inh: blocks human cytochrome P450 2C19; CYP2C19 Supersomes, luciferin-H EGE luminescence, 30 min; P33261; inhibition, % at 5 µM; actives 21% (n = 96,000);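 active means CYP2C19 inhibition above a set limit at 5 µM in the primary screen, cut at about 50% in these data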
CYP2C19 act: increases human CYP2C19 enzyme activity; P33261; recombinant CYP2C19, luciferin-H EGE luminescence; stronger effect = higher value; 0 = fully inhibited enzyme, 1 = untreated enzyme; activation factor at 5 µM; 96,000 tested, under 10 active; AID 1025;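 active means activation factor of at least 2 at 5 µM in the primary screen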
CYP2C9 inh: blocks human cytochrome P450 2C9. P11712. CYP2C9 Supersomes, luciferin-H conversion, luminescence. inhibition, % at 5 µM. actives 20% (n = 96,000). AID 777;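 active means blocking of liver enzyme CYP2C9 beyond about 50% at 5 µM, limit read from the data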
CYP2C9 act: CYP2C9 (human) activation; P11712; recombinant CYP2C9, luciferin-H conversion, luminescence; stronger effect = higher value; factor 1 = untreated enzyme, 0 = blocked; activation factor at 5 µM; actives 1.4% (n = 96,000); AID 1024;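 active means activation factor of 2 or more for CYP2C9 at a 5 µM dose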
A number is an active result; – = inactive; · = no result given. Compounds with a hit are over-represented: about 27% of the library has one in this group of screens.

SMILES	Cav3 T inh	CYP2C19 inh	CYP2C19 act	CYP2C9 inh	CYP2C9 act
Cc1cc(C)nc(N/N=C/C(Cl)=C/c2ccccc2)n1	–	–	–	–	–
O=C(OCC(=O)N1CCCCC1)c1c[nH]c(=O)[nH]c1=O	–	–	–	89	–
Cc1ccc(NC(=O)Cc2nc(CSc3nnc(-c4ccc5c(c4)OCO5)o3)cs2)cc1	-5.4	61	–	–	–
CCS(=O)(=O)N1CCC(C(=O)NCC2CCCO2)CC1 (stereo not drawn)	–	–	–	–	–
O=C(CCN1C(=O)C2CC=C(Cl)CC2C1=O)NCc1ccccc1 (stereo not drawn)	–	·	·	·	·
Cc1ccc(NC(=O)N2CCC(C(=O)NCC(C)C)CC2)cc1	–	–	–	–	–
Brc1ccc(OCc2nc(-c3ccccn3)n[nH]2)cc1	–	71.3	–	62.5	–
CC(C)CCn1c(SCC(N)=O)nc2c1c(=O)n(C)c(=O)n2C	–	–	–	–	–
O=C(CSc1ncnc2c1oc1ccccc12)Nc1ccccc1C(F)(F)F	–	–	–	85	–
O=C(CSc1nnc(Cc2ccccc2)n1-c1cccc(Cl)c1)N1CCOCC1	–	–	–	–	–
O=C(O)C1Nc2ccc(C(F)(F)F)cc2C2OCCC12 (stereo not drawn)	–	·	·	·	·
COc1ccc(/C=C/C(=O)c2ccc(OC)cc2OC)c(OC)c1	–	·	·	·	·
Cc1occc1-c1nc(-c2ccncc2)no1	–	97.6	–	68.1	–
Cc1cccc(N2CCN(S(=O)(=O)c3ccc(S(=O)(=O)N4CCCC4)cc3)CC2)c1C	·	–	–	–	–
C=CCn1c(SCC(=O)C(C)(C)C)nnc1-c1cccs1	–	76	–	–	–
CN(c1ccccc1)c1nc(-n2ccnc2)nc(-n2ccnc2)n1	–	79	–	–	–
O=C(Nc1ccccc1C1CC1)c1cccs1	–	–	–	–	–
COc1ccc(CCNC(=O)C(=O)NCc2ccc(C(C)C)cc2)cc1OC	-7.3	–	–	–	–
Cc1ccc(S(=O)(=O)Nc2nc(C)c(NC(=O)OCCCl)s2)cc1	·	–	–	89	–
C/C(CC(=O)Nc1cc(C)ccn1)=N\NC(=O)COc1cccc(C)c1	–	–	–	–	–
Cn1c(C(=O)N2CCCC(C(=O)NCCCSC3CCCCC3)C2)cc2sccc21 (stereo not drawn)	·	–	–	82	–
COc1ccc(-n2c(C)c3c(OC)cccc(=O)c3c2C)cc1	·	81	–	58	–
CCCc1cc(Nc2cccc(OCC)c2)n2ncnc2n1	–	–	–	–	–
COCCn1c(SCC(=O)N2CCCc3ccccc32)nc2c(c1=O)SC(C)C2 (stereo not drawn)	–	–	–	95.4	–
CCn1c(SCC(=O)NCC(=O)Nc2ccc(F)cc2)nnc1-c1cccs1	–	–	–	93	–
SMILES	Cav3 T inh	CYP2C19 inh	CYP2C19 act	CYP2C9 inh	CYP2C9 act
CCOC(=O)C1CCCN(S(=O)(=O)c2ccc(OC)c3ccccc23)C1 (stereo not drawn)	-4	98	–	–	–
COc1ccc(OCC(=O)NCc2cccnc2)cc1	–	58	–	–	–
Clc1ccc(CSc2nnc(-c3ccc4c(c3)OCO4)o2)cc1	–	–	–	50	–
Oc1c(C=NCc2ccc(F)cc2)[nH]c2ccc(Br)c(Cl)c12	–	–	–	–	–
CN(CC(=O)Nc1sccc1C#N)C1CCCCC1	–	·	·	·	·
COc1ccc(C(CC(=O)N2CCN(c3ccccc3)CC2)c2c(OC)cc(OC)c3c(-c4ccccc4)cc(=O)oc23)cc1 (stereo not drawn)	–	·	·	·	·
CCN1CCN(Cc2c(C)[nH]c3ccc(OC)cc3c2=O)CC1	·	–	–	–	–
CCOC(=O)N1CCN(C(=O)CN(c2ccc(OC)cc2)S(C)(=O)=O)CC1	–	·	·	·	·
CCc1ccc(CN2CC(C(=O)O)CC2=O)cc1 (stereo not drawn)	–	–	–	–	–
C=CCSC1=C(C#N)C(c2cccc(OC)c2)CC(=O)N1 (stereo not drawn)	–	52.4	–	–	–
CCOC(=O)C1=C(C)N=C2c3ccccc3C(=O)C2C1c1ccc(C)cc1 (stereo not drawn)	–	–	–	69	–
C=Cn1ccnc1P(=S)(c1ccc2c(c1)c1ccccc1n2CC)c1nccn1C=C	-5.18	–	–	–	–
Cc1ccc(-n2c(Cn3nc(C(F)F)cc3C(F)F)n[nH]c2=S)cc1	–	–	–	–	–
Cc1cc2nc3n(c2cc1C)CC1CC(C(=O)NCc2ccco2)N(C)C31 (stereo not drawn)	–	·	·	·	·
COC(=O)c1ccc(CNC(=O)COc2ccccc2Br)o1	–	71	–	–	–
COc1ccc(CNC2CC(=O)N(C)C2=O)cc1 (stereo not drawn)	–	–	–	–	–
COc1ccc(N2CCN(Cc3oc(CO)cc(=O)c3O)CC2)cc1	–	–	–	–	–
O=C1CCCc2c1cc(C(=O)Nc1ccc(Cl)cn1)c(=O)n2-c1ccccc1	–	–	–	78	–
CCOC(=O)C1CCN(C(=O)N(C)C)CC1	–	–	–	–	–
CCN1CCN(C(C)C(=O)Nc2c(C)n(C)n(-c3ccccc3)c2=O)CC1 (stereo not drawn)	–	–	–	–	–
COc1cc(/C=N/NC(=O)CSCc2ccc([N+](=O)[O-])cc2)cc(OC)c1OC	–	–	–	57	–
CCN(CC)S(=O)(=O)c1cc(C(=O)Nc2ccncc2)ccc1Cl	–	100	–	100	–
Cc1ccnc(NC(=O)c2cccc(NC(=O)COc3ccccc3)c2)c1	–	–	–	–	–
COc1ccc(CNC(=O)C2CCCN(c3nccc(C)n3)C2)cc1 (stereo not drawn)	–	·	·	·	·
Cc1cc(N2C(=O)CC(N3CCN(C(c4ccccc4)c4ccccc4)CC3)C2=O)no1 (stereo not drawn)	–	78	–	98	–
SMILES	Cav3 T inh	CYP2C19 inh	CYP2C19 act	CYP2C9 inh	CYP2C9 act
Cc1c(C)n(C(=O)CSc2nncn2C)c2ccccc12	–	–	–	–	2.2
CCOC(=O)N1CCN(C(=O)CSc2nnc(-c3ccc(C(C)(C)C)cc3)o2)CC1	–	–	–	–	–
O=C(CSc1ccc(Cl)cc1)N1CCOCC1	–	74	–	–	–
Cc1cccc(NC(=O)CCc2c(C)nc3ncnn3c2C)n1	–	–	–	–	–
COc1ccc(CNC(=O)C2CCCN2S(=O)(=O)c2ccc(C)cc2)cc1 (stereo not drawn)	–	80	–	–	–
Cn1c(N2CCOCC2)nc2c1c(=O)n(Cc1ccc(Cl)cc1)c(=O)n2C	–	·	·	·	·
Cc1ccc(-c2nnc(SCc3nc4ccccc4[nH]3)n2Cc2ccco2)cc1	·	–	–	–	–

Screening results (PubChem BioAssay)
